Here are results for 17 compounds from PubChem BioAssay (NCATS).

Results filed as inconclusive are left out. Calls of active or inactive are those of the source. Calls come from the whole dose curve; as a rule, active = well fitted curve in the direction sought with a large enough effect; inconclusive = small, poorly fitted or top-dose-only effect, or another doubt; inactive = no such curve, though single readings can be large; an effect the other way counts as inactive or inconclusive.

Assay [1] in a line: qHTS of pediatric cancer cell lines to identify multiple opportunities for drug repurposing: Primary screen for MG 63 (6-TG R) cells (AID 1347105). Note: nearly all actives have a fitted effect of over 50% in size. In short, it runs like this:
(§1)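 500-1,000 cells/well; 5 h pre-incubation 37 °C/5% CO2; compound pinned; 48 h; CellTiter-Glo, 15 min RT; luminescence. MIPE 11-pt from 0.78 nM, NPC 8-pt from 0.59 nM final. Bortezomib 2.3 µM final as positive control.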

Assay [2] in a line: qHTS of pediatric cancer cell lines to identify multiple opportunities for drug repurposing: Primary screen for control Hh wild type fibroblast cells (AID 1347106).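 Note: series mostly up to about 46 µM; a drop in luminescence marks cytotoxicity and a rise apparent proliferation; nearly all actives have a fitted effect of over 55% in size.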 In short, it runs like this:
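Viability after 48 h compound treatment at 37C, 500-1,000 cells/well, read as ATP luminescence with CellTiter-Glo. Primary screens used 11-point (MIPE, 0.78 nM-46 µM) or 8-point (NPC, 0.59 nM-46 µM) final concentrations; follow-up screens used 11-point dilutions.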
Background: qHTS replaces the single test concentration by a dilution series.

Assay [3] is described as follows: qHTS of pediatric cancer cell lines to identify multiple opportunities for drug repurposing: Primary screen for Rh30 cells (AID 1347107). Note: series mostly up to about 46 µM; nearly all actives have a fitted effect of over 75% in size. In short, it runs like this:
(§2)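 Cells (500-1,000/well) in growth media were settled 5 h at 37 degrees C, then given compounds for 48 h. Viability was read as CellTiter-Glo luminescence. Primary runs used MIPE at 11 points (0.78 nM-46 µM) and NPC at 8 points (0.59 nM-46 µM); follow-ups used 11 points.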

Assay [4] in a line: qHTS of pediatric cancer cell lines to identify multiple opportunities for drug repurposing: Primary screen for Rh41 cells (AID 1347108).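 Note: series mostly up to about 46 µM; luminescence drop marks cytotoxic hits; nearly all actives have a fitted effect of over 70% in size.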 In short, it runs like this:
as §1

The nature of assay [5]: qHTS of pediatric cancer cell lines to identify multiple opportunities for drug repurposing: Confirmatory screen for NB1643 cells (AID 1347109). Note: nearly all actives have a fitted effect of over 45% in size. Note: potency is the fitted concentration of half-maximal effect. In short, it runs like this:
as §2

Assay [6] in a line: qHTS of pediatric cancer cell lines to identify multiple opportunities for drug repurposing: Confirmatory screen for A673 cells (AID 1347110).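 Note: potency is the fitted concentration of half-maximal effect; cells exposed to compound for 48 h before the viability read; nearly all actives have a fitted effect of over 65% in size.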 In short, it runs like this:
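A673 cells seeded at 500-1,000 cells/well, rested 5 h, then dosed; primary MIPE 11-point (0.78 nM to 46 µM), NPC (0.59 nM to 46 µM); confirmatory 11-point. CellTiter-Glo luminescence after 48 h.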

Assay [7] in a line: qHTS of pediatric cancer cell lines to identify multiple opportunities for drug repurposing: Confirmatory screen for SK-N-MC cells (AID 1347111).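 Note: cells exposed to compound for 48 h before the readout; nearly all actives have a fitted effect of over 70% in size.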 Note: potency is the fitted concentration of half-maximal effect. In short, it runs like this:
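Metabolically active cells were quantified by ATP-dependent luminescence (CellTiter-Glo, 15 min at room temperature) following 48 h treatment. Cells had been plated at 500-1,000 per well and settled for 5 h beforehand.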

Assay [8] in a line: qHTS of pediatric cancer cell lines to identify multiple opportunities for drug repurposing: Confirmatory screen for NB-EBc1 cells (AID 1347115).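 Note: cells exposed to compound for 48 h before the viability read; nearly all actives have a fitted effect of over 45% in size.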 In short, it runs like this: as §2
A short description of assay [9]: qHTS of pediatric cancer cell lines to identify multiple opportunities for drug repurposing: Confirmatory screen for MG 63 (6-TG R) cells (AID 1347119). Note: nearly all actives have a fitted effect of over 55% in size. In short, it runs like this:
as §2

Assay [10] is described as follows: qHTS of pediatric cancer cell lines to identify multiple opportunities for drug repurposing: Confirmatory screen for control Hh wild type fibroblast cells (AID 1347121). Note: nearly all actives have a fitted effect of over 70% in size. In short, it runs like this: as §2
Assay [11] can be described thus: qHTS of pediatric cancer cell lines to identify multiple opportunities for drug repurposing: Confirmatory screen for U-2 OS cells (AID 1347122). Note: nearly all actives have a fitted effect of over 65% in size. Note: potency is the fitted concentration of half-maximal effect. In short, it runs like this: as §2
The nature of assay [12]: qHTS of pediatric cancer cell lines to identify multiple opportunities for drug repurposing: Confirmatory screen for RD cells (AID 1347124).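 Note: cells exposed to compound for 48 h before viability readout; nearly all actives have a fitted effect of over 65% in size.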 In short, it runs like this: as §2
Assay [13] can be described thus: qHTS of pediatric cancer cell lines to identify multiple opportunities for drug repurposing: Confirmatory screen for Rh18 cells (AID 1347125). Note: nearly all actives have a fitted effect of over 55% in size. In short, it runs like this:
as §2

Assay [14] is described as follows: qHTS of pediatric cancer cell lines to identify multiple opportunities for drug repurposing: Confirmatory screen for Saos-2 cells (AID 1347127). Note: nearly all actives have a fitted effect of over 60% in size. Note: potency is the fitted concentration of half-maximal effect. In short, it runs like this: as §2
Assay [15] is described as follows: qHTS of pediatric cancer cell lines to identify multiple opportunities for drug repurposing: Primary screen for RD cells (AID 1347104). Note: nearly all actives have a fitted effect of over 55% in size. In short, it runs like this: as §1
Assay [16] can be described thus: qHTS of pediatric cancer cell lines to identify multiple opportunities for drug repurposing: Confirmatory screen for DAOY cells (AID 1347114). Note: nearly all actives have a fitted effect of over 65% in size. Note: potency is the fitted concentration of half-maximal effect. In short, it runs like this: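 Viability measured as metabolically active cells via CellTiter-Glo luminescence following 48 hours of compound exposure, 11-point dilutions in confirmatory testing. 500-1,000 cells/well plated 5 hours before dosing; controls were DMSO and 2.3 µM bortezomib.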

Assay [17] in a line: qHTS of pediatric cancer cell lines to identify multiple opportunities for drug repurposing: Confirmatory screen for Rh41 cells (AID 1347123).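 Note: potency is the fitted concentration of half-maximal effect; 48 h compound exposure; nearly all actives have a fitted effect of over 60% in size.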 In short, it runs like this: as §2
The nature of assay [18]: qHTS of pediatric cancer cell lines to identify multiple opportunities for drug repurposing: Confirmatory screen for LAN-5 cells (AID 1347113). Note: nearly all actives have a fitted effect of over 65% in size. In short, it runs like this: as §2
A short description of assay [19]: qHTS of pediatric cancer cell lines to identify multiple opportunities for drug repurposing: Confirmatory screen for Rh30 cells (AID 1347126). Note: nearly all actives have a fitted effect of over 55% in size. In short, it runs like this: as §2

Take `CC(C)(C)CC(=O)OCC(=O)[C@@]1(O)CC[C@H]2[C@@H]3CCC4=CC(=O)C=C[C@]4(C)[C@H]3[C@@H](O)C[C@@]21C`: the Potency entry in assay [1], in assay [2], in assay [3], in assay [4], in assay [5] and in assay [7] was “inactive” in each case. Also, the Potency entry in [8], in assay [9], in assay [10], in assay [11], in [12] and in assay [13] was “inactive” throughout. The Potency result in assay [14] is “inactive”. Moreover, the Potency in assay [6] was 2.33 µM (active).
Take `CCCCCCn1c(=O)c2c(ncn2C)n(C)c1=O`: the Potency result in assay [15], in [2], in assay [3] and in assay [4] was “inactive” each time.
For `Cc1cccc(N(C)C(=S)Oc2ccc3c(c2)C2CCC3C2)c1` (stereo not given), the Potency result in [1], in [2], in assay [3] and in [4] was “inactive” throughout.
For `CC(C)=CCC/C(C)=C/CC/C(C)=C/C(=O)OCC(=O)[C@@]1(O)CC[C@H]2[C@@H]3CCC4=CC(=O)C=C[C@]4(C)[C@H]3[C@@H](O)C[C@@]21C`, the Potency entry in [1], in [2], in assay [3], in assay [8] and in assay [13] was “inactive” each time. Moreover, the Potency is 23.3 µM (active) in [5]; 18.5 µM (active) in assay [7]; 20.8 µM (active) in [16]; 20.8 µM (active) in assay [11]; 16.5 µM (active) in [17]; 18.5 µM (active) in assay [14].
In the case of `c1ccc(C(O[C@H]2CCCN(CCc3ccc4c(c3)OCO4)C2)c2ccccc2)cc1`, the Potency entry in [15], in assay [1], in assay [2] and in assay [4] was “inactive” each time.
Consider `CC(CC1c2ccccc2CCc2ccccc21)CN(C)C` (stereo not given), for which the Potency entry in [1], in assay [2], in assay [3] and in assay [4] was “inactive” each time.
Turning to `CCCC(=O)c1cc(O)c(O)cc1O`, the Potency entry in assay [15], in assay [1], in assay [3] and in assay [4] was “inactive” in each case.
As to `CC(C)OC(=O)c1cc2c(OCC(O)CNC(C)(C)C)cccc2[nH]1` (stereo not given), the Potency entry in assay [1], in [2] and in assay [3] was “inactive” each time.
With `CCCN(CCC)C(=O)C(CCC(=O)OCCCN1CCN(CCOC(=O)Cc2c(C)n(C(=O)c3ccc(Cl)cc3)c3ccc(OC)cc23)CC1)NC(=O)c1ccccc1` (stereo not given), the Potency result in [2] was “inactive”.
Take `CN1CCC(N(Cc2cccs2)c2ccccc2)CC1`: the Potency result in assay [1], in assay [2] and in assay [3] was “inactive” throughout.
As for `CC[N+]1(CC)CCC(=C(c2ccccc2)c2ccccc2)C1C` (stereo not given), the Potency result in [1], in [2] and in assay [3] was “inactive” each time.
For the compound `N#C/C(=C1/SC[C@@H](c2ccc(Cl)cc2Cl)S1)n1ccnc1`, the Potency result in assay [1], in assay [2] and in assay [3] was “inactive” throughout.
Consider `CC(=O)OCC(=O)[C@@]1(O)CCC2C3CCC4=CC(=O)CC[C@]4(C)C3[C@@H](O)C[C@@]21C` (stereo not given in full), for which the Potency entry in assay [1], in assay [2], in assay [3], in assay [4], in [5] and in assay [18] was “inactive” in each case. Moreover, the Potency entry in [16], in assay [9], in [10] and in [13] was “inactive” each time. Moreover, the Potency was 16.5 µM (active) in assay [6] and 11.7 µM (active) in [17].
As for `CCCCCCOC(=O)NC(=N)c1ccc(NCc2nc3cc(C(=O)N(CCC(=O)OCC)c4ccccn4)ccc3n2C)cc1`, the Potency result in assay [1] and in assay [3] was “inactive” throughout.
On to `Cc1ccc(CCn2c3c(c4cc(Cl)ccc42)CN(C)CC3)cn1`, for which the Potency entry in assay [1], in [2], in [3] and in assay [4] was “inactive” in each case.
Turning to `O=S(=O)(O)c1ccc2nc(-c3ccccc3)[nH]c2c1`, the Potency entry in assay [2] was “inactive”.
In the case of `Cc1ccc(C(=O)Oc2ccc(C(O)CNC(C)(C)C)cc2OC(=O)c2ccc(C)cc2)cc1` (stereo not given), the Potency entry in assay [1], in [2], in assay [3], in [4], in assay [8] and in [9] was “inactive” throughout. The Potency result in assay [10], in assay [12], in assay [13], in assay [19] and in assay [14] was “inactive” each time. Also, the Potency is 0.0928 µM (active) in assay [6] and 11.7 µM (active) in assay [7].
